Experimental data from PubChem BioAssay AID1159580 (chemical genetic matrix, 2015).
Values joined by “and” are separate entries in the source; they are usually repeats but may differ in a detail not shown here. Identical values can stand only once. The campaign covered roughly 5,500 compounds. About 2,000 (36%) were called active. Roughly 18% stayed inconclusive and do not appear here. No stated cut-off is given here; in the data, active means normalized growth mostly below about 0.91 (no sharp cut-off); inconclusive means no clear call, values can overlap the other calls; inactive means mostly above about 0.92. This is one part of the list.

Experiment: chemical genetic growth profiling, strain panel (AID 1159580);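 further: tested at 20 µM; growth read once vehicle control cultures reached saturation at 30 °C; 1 = growth at the plate median or of vehicle wells; lower values mean less growth of the strain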
Settings: growth OD

Measured: normalized growth

O=C(O)C1CCCNC1 (stereo unspecified)
inactive: S. cerevisiae deletion strains, locus YJR075W, strain HOC1, hits give low values 1.01 | S. cerevisiae deletion strains, locus YKL009W, strain mrt4, hits give low values 1.02 | S. cerevisiae deletion strains, locus YKL068W, hits give low values 1.01 | S. cerevisiae deletion strains, locus YKL085W, strain MDH1 (second series), hits give low values 1.01 | S. cerevisiae deletion strains, locus YKL085W, strain MDH1, hits give low values 1.01 | S. cerevisiae deletion strains, locus YKL160W, strain elf1, hits give low values 1.01 | S. cerevisiae deletion strains, locus YKL190W, strain CNB1, hits give low values 1.01 | S. cerevisiae deletion strains, locus YKR001C, strain vps1, hits give low values 1.01 | S. cerevisiae deletion strains, locus YKR026C, strain gcn3, hits give low values 1.03 | S. cerevisiae deletion strains, locus YKR091W, strain srl3, hits give low values 1.01 | S. cerevisiae deletion strains, locus YLL001W, strain dnm1, hits give low values 1.04 | S. cerevisiae deletion strains, locus YLL026W, hits give low values 1.01 | S. cerevisiae deletion strains, locus YLL041C, strain sdh2, hits give low values 1.02 | S. cerevisiae deletion strains, locus YLR027C, strain aat2, hits give low values 1.02 | S. cerevisiae deletion strains, locus YLR039C, strain RIC1, hits give low values 1.01 | S. cerevisiae deletion strains, locus YLR058C, strain SHM2, hits give low values 1.01 | S. cerevisiae deletion strains, locus YLR102C, strain apc9, hits give low values 1.01 | S. cerevisiae deletion strains, locus YLR113W, strain HOG1, hits give low values 1.05 | S. cerevisiae deletion strains, locus YLR221C, strain rsa3, hits give low values 1.01 | S. cerevisiae deletion strains, locus YLR258W, strain gsy2, hits give low values 1.02 | S. cerevisiae deletion strains, locus YLR262C, strain YPT6 (second series), hits give low values 1.01 | S. cerevisiae deletion strains, locus YLR262C, strain YPT6, hits give low values 1.05 | S. cerevisiae deletion strains, locus YLR268W, strain sec22, hits give low values 1.04 | S. cerevisiae deletion strains, locus YLR320W, strain mms22, hits give low values 1.02 | S. cerevisiae deletion strains, locus YLR330W, strain CHS5, hits give low values 1 | S. cerevisiae deletion strains, locus YLR342W, strain FKS1 (second series), hits give low values 0.997 | S. cerevisiae deletion strains, locus YLR342W, strain FKS1, hits give low values 1.01 | S. cerevisiae deletion strains, locus YLR357W, strain rsc2, hits give low values 1.03 | S. cerevisiae deletion strains, locus YLR370C, strain arc18, hits give low values 1.02 | S. cerevisiae deletion strains, locus YLR371W, strain rom2, hits give low values 1.03 | S. cerevisiae deletion strains, locus YLR384C, strain iki3, hits give low values 1.01 | S. cerevisiae deletion strains, locus YLR418C, strain cdc73, hits give low values 1.05 | S. cerevisiae deletion strains, locus YML016C, strain PPZ1, hits give low values 1.01 | S. cerevisiae deletion strains, locus YML032C, strain rad52, hits give low values 1.04 | S. cerevisiae deletion strains, locus YML120C, strain ndi1, hits give low values 1.01 | S. cerevisiae deletion strains, locus YML124C, strain tub3, hits give low values 1.01 | S. cerevisiae deletion strains, locus YMR058W, strain fet3, hits give low values 1.02 | S. cerevisiae deletion strains, locus YMR078C, strain ctf18, hits give low values 1.03 | S. cerevisiae deletion strains, locus YMR125W, strain sto1, hits give low values 1.02 | S. cerevisiae deletion strains, locus YMR129W, hits give low values 1.03 | S. cerevisiae deletion strains, locus YMR205C, strain PFK2, hits give low values 1.02 | S. cerevisiae deletion strains, locus YMR223W, strain ubp8, hits give low values 1.02 | S. cerevisiae deletion strains, locus YMR231W, strain pep5, hits give low values 1.01 | S. cerevisiae deletion strains, locus YMR263W, strain SAP30, hits give low values 1.01 | S. cerevisiae deletion strains, locus YMR307W, strain GAS1, hits give low values 0.992 and 0.991 | S. cerevisiae deletion strains, locus YNL067W, strain RPL9B, hits give low values 1.01 | S. cerevisiae deletion strains, locus YNL071W, strain lat1, hits give low values 1.02 | S. cerevisiae deletion strains, locus YNL128W, strain TEP1, hits give low values 1.02 and 0.999 | S. cerevisiae deletion strains, locus YNL153C, strain GIM3, hits give low values 1.01 and 1.02 | S. cerevisiae deletion strains, locus YNL175C, strain NOP13, hits give low values 1.02 | S. cerevisiae deletion strains, locus YNL183C, strain NPR1, hits give low values 0.935 | S. cerevisiae deletion strains, locus YNL197C, strain WHI3, hits give low values 1.01 | S. cerevisiae deletion strains, locus YNL209W, strain ssb2, hits give low values 1.02 | S. cerevisiae deletion strains, locus YNL224C, strain SQS1, hits give low values 1.03 | S. cerevisiae deletion strains, locus YNL233W, strain BNI4, hits give low values 1.01 | S. cerevisiae deletion strains, locus YNL248C, strain rpa49, hits give low values 1 | S. cerevisiae deletion strains, locus YNL250W, strain rad50, hits give low values 1.02 | S. cerevisiae deletion strains, locus YNL271C, strain bni1, hits give low values 1.02 | S. cerevisiae deletion strains, locus YNL298W, strain CLA4, hits give low values 1.02 | S. cerevisiae deletion strains, locus YNL307C, strain MCK1, hits give low values 1.03 | S. cerevisiae deletion strains, locus YNL322C, strain KRE1 (second series), hits give low values 1.02 | S. cerevisiae deletion strains, locus YNL322C, strain KRE1, hits give low values 1.01 | S. cerevisiae deletion strains, locus YNR049C, strain mso1, hits give low values 1.02 | S. cerevisiae deletion strains, locus YNR052C, strain pop2, hits give low values 1.02 | S. cerevisiae deletion strains, locus YOL006C, strain TOP1, hits give low values 1.07 | S. cerevisiae deletion strains, locus YOL012C, strain htz1 1.27 | S. cerevisiae deletion strains, locus YOL147C, strain pex11, hits give low values 1.02 | S. cerevisiae deletion strains, locus YOR001W, strain rrp6, hits give low values 1.02 | S. cerevisiae deletion strains, locus YOR061W, strain CKA2, hits give low values 1.01 | S. cerevisiae deletion strains, locus YOR069W, strain VPS5, hits give low values 1 | S. cerevisiae deletion strains, locus YOR070C, strain gyp1, hits give low values 1.02 | S. cerevisiae deletion strains, locus YOR080W, strain dia2, hits give low values 1.02 | S. cerevisiae deletion strains, locus YOR083W, strain WHI5 (second series), hits give low values 1.02 | S. cerevisiae deletion strains, locus YOR083W, strain WHI5, hits give low values 1.01 | S. cerevisiae deletion strains, locus YOR106W, strain vam3, hits give low values 1.01 | S. cerevisiae deletion strains, locus YOR136W, strain idh2, hits give low values 1.02 | S. cerevisiae deletion strains, locus YOR144C, strain elg1, hits give low values 1.02 | S. cerevisiae deletion strains, locus YOR184W, strain ser1, hits give low values 1.04 | S. cerevisiae deletion strains, locus YOR231W, strain MKK1, hits give low values 0.999 | S. cerevisiae deletion strains, locus YOR265W, strain rbl2, hits give low values 1.02 | S. cerevisiae deletion strains, locus YOR270C, strain vph1, hits give low values 1.04 | S. cerevisiae deletion strains, locus YOR290C, strain snf2, hits give low values 1.02 | S. cerevisiae deletion strains, locus YOR316C, strain cot1, hits give low values 1.02 | S. cerevisiae deletion strains, locus YPL051W, strain arl3, hits give low values 1.02 | S. cerevisiae deletion strains, locus YPL055C, strain LGE1, hits give low values 1.03 | S. cerevisiae deletion strains, locus YPL078C, strain atp4, hits give low values 1.03 | S. cerevisiae deletion strains, locus YPL106C, strain sse1, hits give low values 1.01 | S. cerevisiae deletion strains, locus YPL240C, strain hsp82, hits give low values 1.03 | S. cerevisiae deletion strains, locus YPL241C, strain CIN2, hits give low values 1.01 and 1 | S. cerevisiae deletion strains, locus YPL256C, strain CLN2, hits give low values 0.983 | S. cerevisiae deletion strains, locus YPR119W, strain clb2, hits give low values 1.03 | S. cerevisiae deletion strains, locus YPR141C, strain kar3, hits give low values 1.02 | S. cerevisiae deletion strains, locus YPR163C, strain tif3, hits give low values 1.03 | S. cerevisiae deletion strains, locus YPR167C, strain met16, hits give low values 1.03 | S. cerevisiae deletion strains, strain wtn01, hits give low values 1.02 | S. cerevisiae strains, strain wild type, hits give low values 1.01
